# Screening results as filed in PubChem.
# HT1080NT lethal – kills 2HG-producing HT-1080-NT fibrosarcoma cells; hit rate 1.6% among 360,000; HT-1080-NT fibrosarcoma viability, CellTiter-Glo ATP luminescence, 48 h; Potency, µM (highest dose often 46.1 µM), inactives show at the highest dose activity, negative = less viability, most hits filed as cytotoxic;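 note: NT is the 2HG producing partner of a matched IDH1 knockdown line; potency is the fitted concentration of half-maximal effect; 0% = DMSO-treated cells and -100% = media-only wells without cells; nearly all actives have a fitted effect of over 55% in size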
#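 A 48-hour cytotoxicity screen used HT-1080-NT cells plated 2 hours before compound delivery. ATP-based CellTiter-Glo luminescence measured viability, normalized to DMSO and no-cell controls.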
# TDP1 cell CPT – growth inhibition of DT40 Tdp1-/-;hTDP1 cells with camptothecin (screen for TDP1 inhibitors) | chicken DT40 Tdp1-/-;hTDP1 cells + 20 nM CPT, ATP luminescence, 48 h | Potency, µM (doses to about 46.2 µM), without a hit: at the highest dose activity change, negative = growth inhibition, usual class: inhibitors | AID 686979 | hit rate 12% among 420,000; note: potency is the fitted concentration of half-maximal effect; nearly all actives have a fitted effect of over 55% in size
#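 Chicken DT40 Tdp1-/- cells complemented with human TDP1, 400 cells/well, exposed to compounds plus 20 nM camptothecin for at least 48 h at 37 C; viability read as ATP content by CellTiter-Glo luminescence.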
# HT1080 IDH1KD tx – kills HT-1080 cells with IDH1 knockdown. Potency, µM (series often up to 46.1 µM), without a hit: top-dose activity, negative = toxicity, actives largely listed as cytotoxic. HT-1080 IDH1 knockdown viability, ATP luminescence, 48 h. AID 686971. hit rate 2% among 360,000;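 note: potency is the fitted concentration of half-maximal effect; 0% = DMSO wells and -100% = cell-free medium wells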
#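 Cytotoxicity counter-line: IDH1KD HT-1080, 48 h, CellTiter-Glo. Curves classed by r2, magnitude and activity.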
# TDP1 cell noCPT – qHTS for Inhibitors of human tyrosyl-DNA phosphodiesterase 1 (TDP1): qHTS in cells in absence of CPT; DT40 Tdp1-/- hTDP1 cells, no CPT, ATP luminescence, 48 h; Potency, µM (highest dose often 46.2 µM), for the others: at the top dose activity change, negative = growth inhibition, actives largely listed as inhibitors; hit rate 15% among 420,000; AID 686978, 2013; note: potency is the fitted concentration of half-maximal effect; nearly all actives have a fitted effect of over 55% in size
#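 DT40 Tdp1-/-;hTDP1 cells, no CPT (DMSO vehicle only), 400 cells/well; compounds pin-transferred; ≥48 hr, 37 °C; CellTiter-Glo 30 min RT dark, luminescence read.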
# IL1B secr inh – inflammasome signaling inhibition, IL-1 beta readout. THP-1 LPS/ATP IL-1B secretion, AlphaLISA, 16 h; active compounds read low. activity change, % at 57.5 µM. hit rate 4.7% among 360,000. AID 743279; in the data active = activity change below about -50%; inconclusive = mostly about -30% to -49%
#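 Secreted IL-1B measured by AlphaLISA bead assay after 16 h compound exposure of THP-1 cells; compounds (final up to 57.5 uM) added 1 h before LPS (250 ng/mL) and ATP (1.25 mM) stimulation; lower signal means less secretion.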
# * marks the source's active call; other numbers are inactive results; ? = inconclusive; · = no result shown; [ ] = dose if it differs, or a comment. An excerpt weighted towards active compounds, which were near 19% of everything screened. Unless noted, calls come from the whole dose curve; as a rule, active = well fitted curve in the direction sought with a large enough effect; inconclusive = small, poorly fitted or top-dose-only effect, or another doubt; inactive = no such curve, though single readings can be large; an effect the other way counts as inactive or inconclusive. Unless noted, % is set by controls: 0 for no effect and ±100 for the full control effect.
SMILES,HT1080NT lethal,TDP1 cell CPT,HT1080 IDH1KD tx,TDP1 cell noCPT,IL1B secr inh
CC(O)CNCc1ccc(Cl)cc1Cl (configuration not stated),1%,-6%,22%,-29%,30
CN(C)S(=O)(=O)N1CCN(S(=O)(=O)c2ccc(F)cc2)CC1,-3%,-14%,6%,-5%,-2
CCCn1c(N2CCN(CC(=O)c3c(C)n(C)c4ccccc34)CC2)nc2c1c(=O)[nH]c(=O)n2C,-23%,?,-20%,18µM*,-69*
O=S1(=O)N[C@@H](Cc2ccccc2)COc2cc(N3CCSCC3)ccc21,4%,-1%,4%,-24%,0
C/C(=N\NC(=O)c1nnn(-c2nonc2N)c1CN(C)c1ccccc1)c1cccc(O)c1,-14%,?,-9%,-27%,4
CCCCN(CC)CCNC(=O)CN1C(=O)COc2ccc(S(=O)(=O)N3CCCC3)cc21,16%,-1%,6%,-21%,-5
Cc1cccc(OCCC(=O)OCC(=O)Nc2c(C)nn(-c3ccccc3)c2C)c1,9%,5%,18%,-13%,9
Cc1ccc(-c2nc3sc(CCNC(=O)c4ccc(C)c(C)c4)c(C)n3n2)cc1,·,1%,·,-27%,·
Cc1c(C(=O)N(Cc2nnc(-c3ccccc3Cl)o2)C2CC2)oc2ccccc12,-10%,16µM*,-12%,?,21
CCOC(=O)C1=CCN(S(=O)(=O)c2ccccc2Cl)C1c1ccc(Cl)c(Cl)c1 (configuration not stated),-34%,?,?,?,-24
O=C(NCc1ccc(Cl)cc1)c1ccc(CSc2nc3ccncc3[nH]2)cc1,-25%,?,-12%,?,-74*
C=CCn1c(SCC(=O)c2[nH]c(C)c(C(C)=O)c2C)nnc1-c1ccncc1,3%,?,2%[9.24 µM],26µM*,15
CCCCCN1C(C(=O)c2ccccc2)=C(OC(=O)CC)c2ccccc2S1(=O)=O,·,4.6µM*,·,5.2µM*,·
CCCC(=O)Nc1ccc(C(=O)NNC(=S)NC(=O)c2ccc(Br)o2)cc1,-12%,?,?,?,24
c1ccc2c(C[C@@H]3CNCCN3CCC34CC5CC(CC(C5)C3)C4)cccc2c1,-17%,18µM*,-3%,?,10
Cc1noc(C)c1C(=O)OCC(=O)NCCC1=CCCCC1,0%,-16%,3%,-17%,16
NC(=O)c1cc[n+](CC2=C(C(=O)[O-])N3C(=O)[C@@H](NC(=O)Cc4cccs4)[C@H]3SC2)cc1,·,-6%[21.1 µM],·,-20%[21.1 µM],·
Oc1ccc2ccccc2c1CNc1ccc2ccccc2c1,?,-9%,21µM*,?,-100*
O=C(c1ccc(COc2ccccc2Cl)o1)N1CCN(c2ccccc2)CC1,-4%,?,?,29µM*,23
N#CCCNc1ccc(OCCC#N)cc1,19%,-3%,17%,-19%,3
Cc1ccc(C(=O)c2ccccc2C(=O)OCC(=O)NCCc2ccccc2)cc1,6%,?,-8%,?,-75*
CCOC(=O)c1ccc2c(c1)N(Cc1ccccc1C)C(=O)c1ccccc1S2=O (configuration not stated),10%,14µM*,20%,?,-8
CC(NC(=O)/C(C#N)=C/c1ccco1)c1ccccc1 (configuration not stated),17%,5%,6%,-22%,-21
CCN1CCSc2ccc(C(=O)NCc3ccc(OC)cc3)cc21,·,-65%,·,?,·
CC(C)c1ccc2oc(-c3cccc(NC(=O)c4ccc5c(c4)OCCO5)c3)nc2c1,·,?,·,16µM*,·
COc1ccc(NS(=O)(=O)c2ccc3c(c2)NC(=O)CCS3)cc1Cl,0%,21µM*,-3%,18µM*,-1
NC(Cc1ccc(Cl)cc1)c1csc(NC(=O)NCC2CCCCC2)n1 (configuration not stated),16µM*,10µM*,16µM*,8.2µM*,0
